Structures can show the parent of a compound that is named as a salt. ± gives the standard deviation of the averaged measurements.
Legend:
[1] = tested on: Saccharomyces cerevisiae BY4741 SeMeCo community; experiment: mean cell size (pixel area) (pixels); higher = larger cells; conditions: 10 µM; 24 h; SM minimal medium
How it was run: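 The test system was a fluorescent Saccharomyces cerevisiae BY4741 community with four plasmids, each restoring one auxotrophy and carrying a fluorescent marker. Cells were grown for 24 h in SM medium with drug at a final 10 µM in 384-well plates, then fixed with paraformaldehyde and imaged by automated confocal microscopy for Harmony analysis of mean cell pixel area per well. Values represent the average of 3 replicates. Same SeMeCo high-content imaging drug screen: Selleck FDA-approved drugs at 10 µM, 24 h in SM medium, 384-well plates, 3 replicates.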

[2] = tested on: Saccharomyces cerevisiae BY4741 SeMeCo community; experiment: z-score of prototroph abundance vs DMSO median; higher = larger share of this subpopulation than in DMSO controls; conditions: 10 µM; 24 h; SM minimal medium; subpopulation (auxotrophy): Prototroph
How it was run: (§1)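 Automated confocal microscopy of paraformaldehyde-fixed cells was used to follow a Saccharomyces cerevisiae BY4741 community carrying four plasmids, each restoring one auxotrophy and encoding a distinct fluorescent protein. The community was pre-grown overnight to OD600 1.0, diluted to 0.3, and added at 70 µl to 384-well plates acoustically predosed with library drugs (10 µM final) for 24 h of growth in minimal SM medium. Single-auxotroph fluorescent strains set thresholds and autofluorescence correction, and each subpopulation's abundance was scored as a z-score against the vehicle-well median.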

[3] = tested on: Saccharomyces cerevisiae BY4741 SeMeCo community; experiment: z-score of subpopulation abundance vs DMSO median, subpopulation auxotrophic for M; higher = larger share of this subpopulation than in DMSO controls; conditions: 10 µM; 24 h; SM minimal medium; subpopulation (auxotrophy): M
How it was run: as §1

[4] = tested on: Saccharomyces cerevisiae BY4741 SeMeCo community; experiment: z-score of subpopulation abundance vs DMSO median, subpopulation auxotrophic for L; higher = larger share of this subpopulation than in DMSO controls; conditions: 10 µM; 24 h; SM minimal medium; subpopulation (auxotrophy): L
How it was run: as §1

[5] = tested on: Saccharomyces cerevisiae BY4741 SeMeCo community; experiment: z-score of subpopulation abundance vs DMSO median, subpopulation auxotrophic for H; higher = larger share of this subpopulation than in DMSO controls; conditions: 10 µM; 24 h; SM minimal medium; subpopulation (auxotrophy): H
How it was run: as §1

[6] = tested on: Saccharomyces cerevisiae BY4741 SeMeCo community; experiment: z-score of subpopulation abundance vs DMSO median, subpopulation auxotrophic for LU; higher = larger share of this subpopulation than in DMSO controls; conditions: 10 µM; 24 h; SM minimal medium; subpopulation (auxotrophy): LU
How it was run: as §1

[7] = tested on: Saccharomyces cerevisiae BY4741 SeMeCo community; experiment: z-score of subpopulation abundance vs DMSO median, subpopulation auxotrophic for LM; higher = larger share of this subpopulation than in DMSO controls; conditions: 10 µM; 24 h; SM minimal medium; subpopulation (auxotrophy): LM
How it was run: as §1

[8] = tested on: Saccharomyces cerevisiae BY4741 SeMeCo community; experiment: z-score of subpopulation abundance vs DMSO median, subpopulation auxotrophic for HM; higher = larger share of this subpopulation than in DMSO controls; conditions: 10 µM; 24 h; SM minimal medium; subpopulation (auxotrophy): HM
How it was run: as §1

[9] = tested on: Saccharomyces cerevisiae BY4741 SeMeCo community; experiment: z-score of subpopulation abundance vs DMSO median, subpopulation auxotrophic for HU; higher = larger share of this subpopulation than in DMSO controls; conditions: 10 µM; 24 h; SM minimal medium; subpopulation (auxotrophy): HU
How it was run: as §1

[10] = tested on: Saccharomyces cerevisiae BY4741 SeMeCo community; experiment: z-score of subpopulation abundance vs DMSO median, subpopulation auxotrophic for HL; higher = larger share of this subpopulation than in DMSO controls; conditions: 10 µM; 24 h; SM minimal medium; subpopulation (auxotrophy): HL
How it was run: as §1

[11] = tested on: Saccharomyces cerevisiae BY4741 SeMeCo community; experiment: z-score of subpopulation abundance vs DMSO median, subpopulation auxotrophic for HLU; higher = larger share of this subpopulation than in DMSO controls; conditions: 10 µM; 24 h; SM minimal medium; subpopulation (auxotrophy): HLU
How it was run: as §1

[12] = tested on: Saccharomyces cerevisiae BY4741 SeMeCo community; experiment: z-score of subpopulation abundance vs DMSO median, subpopulation auxotrophic for HLM; higher = larger share of this subpopulation than in DMSO controls; conditions: 10 µM; 24 h; SM minimal medium; subpopulation (auxotrophy): HLM
How it was run: as §1

[13] = tested on: Saccharomyces cerevisiae BY4741 SeMeCo community; experiment: z-score of subpopulation abundance vs DMSO median, subpopulation auxotrophic for HUM; higher = larger share of this subpopulation than in DMSO controls; conditions: 10 µM; 24 h; SM minimal medium; subpopulation (auxotrophy): HUM
How it was run: as §1

[14] = tested on: Saccharomyces cerevisiae BY4741 SeMeCo community; experiment: z-score of subpopulation abundance vs DMSO median, subpopulation auxotrophic for LUM; higher = larger share of this subpopulation than in DMSO controls; conditions: 10 µM; 24 h; SM minimal medium; subpopulation (auxotrophy): LUM
How it was run: as §1

[15] = tested on: Saccharomyces cerevisiae BY4741 SeMeCo community; experiment: z-score of subpopulation abundance vs DMSO median, subpopulation auxotrophic for HLUM; higher = larger share of this subpopulation than in DMSO controls; conditions: 10 µM; 24 h; SM minimal medium; subpopulation (auxotrophy): HLUM
How it was run: as §1

[16] = tested on: Saccharomyces cerevisiae BY4741 SeMeCo community; experiment: z-score of subpopulation abundance vs DMSO median, subpopulation auxotrophic for U; higher = larger share of this subpopulation than in DMSO controls; conditions: 10 µM; 24 h; SM minimal medium; subpopulation (auxotrophy): U
How it was run: as §1

[17] = tested on: Saccharomyces cerevisiae BY4741 SeMeCo community; experiment: z-score of subpopulation abundance vs DMSO median, subpopulation auxotrophic for UM; higher = larger share of this subpopulation than in DMSO controls; conditions: 10 µM; 24 h; SM minimal medium; subpopulation (auxotrophy): UM
How it was run: as §1

| SMILES | mean cell size [1] | z-score of prototroph abundance [2] | z-score of subpopulation abundance [3] | z-score of subpopulation abundance [4] | z-score of subpopulation abundance [5] | z-score of subpopulation abundance [6] | z-score of subpopulation abundance [7] | z-score of subpopulation abundance [8] | z-score of subpopulation abundance [9] | z-score of subpopulation abundance [10] | z-score of subpopulation abundance [11] | z-score of subpopulation abundance [12] | z-score of subpopulation abundance [13] | z-score of subpopulation abundance [14] | z-score of subpopulation abundance [15] | z-score of subpopulation abundance [16] | z-score of subpopulation abundance [17] |
| --- | --- | --- | --- | --- | --- | --- | --- | --- | --- | --- | --- | --- | --- | --- | --- | --- | --- |
| CCC1(c2ccccc2)C(=O)NCNC1=O [Primidone] | 12.6 ± 0.23 | 0.08 | 0.8 | -0.17 | -0.52 | -0.48 | -0.37 | 0.36 | 0.35 | -0.36 | -0.29 | 0.29 | 0.42 | 0.18 | 0.15 | – | – |
| Cc1cccc(C)c1NC(=O)C1CCCCN1C (stereo unspecified) [Mepivacaine HCl] | 12.5 ± 0.31 | -0.33 | -0.34 | -0.36 | -0.77 | 0.44 | -0.76 | -0.57 | 0.57 | -0.96 | 0.11 | 0.13 | 0.36 | – | 0.2 | – | – |
| CCOC(=O)CCC(=O)O[C@H]1[C@H](O[C@@H]2[C@@H](C)[C@H](O[C@H]3C[C@@](C)(OC)[C@@H](O)[C@H](C)O3)[C@@H](C)C(=O)O[C@H](CC)[C@@](C)(O)[C@H](O)[C@@H](C)C(=O)[C@H](C)C[C@@]2(C)O)O[C@H](C)C[C@@H]1N(C)C [Erythromycin Ethylsuccinate] | 12.4 ± 0.15 | -2.21 | 1.39 | 2.32 | 1.99 | 0.76 | 3.22 | 3.14 | – | 3.1 | 1.44 | 2.71 | 1.68 | 2.68 | 0.83 | -0.67 | -0.31 |
| C[C@@H]1C/C=C/C=C/C=C/C=C/[C@H](O[C@@H]2O[C@H](C)[C@@H](O)[C@H](N)[C@@H]2O)C[C@@H]2O[C@](O)(C[C@@H](O)C[C@H]3O[C@@H]3/C=C/C(=O)O1)C[C@H](O)[C@H]2C(=O)O [Natamycin] | 12.31 ± 0.094 | -16.3 | -8.99 | 1.74 | 12.5 | 8.63 | 2.04 | 8.62 | – | – | 22.7 | 38.1 | 25.6 | 14.5 | 40.5 | 4.12 | – |
| C#C[C@]1(OC(C)=O)CC[C@H]2[C@@H]3CCC4=C[C@@H](OC(C)=O)CC[C@@H]4[C@H]3CC[C@@]21C [Ethynodiol diacetate] | 12.3 ± 0.37 | 0.6 | -0.73 | -0.15 | – | -0.48 | 0.57 | -0.18 | -0.23 | – | 0.1 | -0.54 | -0.26 | – | 0.38 | – | -0.32 |
| Cc1c(OCC(F)(F)F)ccnc1C[S@@+]([O-])c1nc2ccccc2[nH]1 [Dexlansoprazole] | 12.3 ± 0.13 | 0.34 | -0.04 | 0.56 | 1.18 | 0.17 | 1.28 | 0 | – | 0.7 | 0.19 | -0.96 | -0.66 | – | -0.54 | -0.65 | -0.91 |
| CCCCCNC(=N)N/N=C/c1c[nH]c2ccc(OC)cc12 [Tegaserod Maleate] | 12.23 ± 0.022 | -1.66 | 1.25 | 2.04 | 0.7 | 0.84 | 1.85 | 1.48 | 0.48 | 2.5 | 1.26 | 1.63 | 0.89 | 1.92 | – | -1.24 | -0.55 |
| C[C@]12CC[C@@H]3c4ccc(OS(=O)(=O)O)cc4CC[C@H]3[C@@H]1CCC2=O [Estropipate] | 12.21 ± 0.12 | 0.59 | 0.08 | -0.9 | -0.96 | -0.6 | -0.33 | -0.81 | -0.17 | -0.81 | -0.73 | -0.64 | -0.32 | -0.11 | – | -0.01 | 0.16 |
| OCCN1CCN(CCCN2c3ccccc3Sc3ccc(C(F)(F)F)cc32)CC1 [Fluphenazine dihydrochloride] | 12.4 ± 0.097 | -0.57 | -0.08 | 1.3 | 1.1 | 0.63 | 0.55 | 0.59 | – | 1.51 | 1.24 | 1.11 | -0.44 | 0.9 | 0.51 | -0.38 | -1.12 |
| CC(N)C12CC3CC(CC(C3)C1)C2 (stereo unspecified) [Rimantadine] | 12.5 ± 0.14 | – | 0.39 | 0.04 | 0.34 | 0.71 | 0.09 | 0.19 | – | -0.19 | 0.68 | 0.47 | 0.67 | 0.08 | -0.32 | 0.97 | 1.1 |
| NC(=NCCCCCCN=C(N)N=C(N)Nc1ccc(Cl)cc1)N=C(N)Nc1ccc(Cl)cc1 [Chlorhexidine?2HCl] | 11.38 ± 0.084 | – | -3.42 | 0.63 | 2.59 | -1.64 | 0.28 | -2.23 | 0.25 | 2.14 | 3.88 | 0.93 | -0.7 | – | – | -2.8 | -3.13 |
| CC(=O)[O-].[K+] [Potassium acetate] | 12.5 ± 0.15 | 0.52 | -0.39 | -0.45 | – | -0.01 | -0.98 | – | 0.19 | 0.08 | -0.71 | -0.9 | -0.43 | -0.06 | -0.44 | -0.46 | – |
| Cc1ccc(Sc2ccccc2N2CCNCC2)c(C)c1 [Vortioxetine] | 12.18 ± 0.097 | 0.02 | 0.08 | -0.09 | – | -0.19 | -0.16 | -0.01 | – | 0.77 | 0.51 | 0.2 | 0.6 | -0.16 | – | -0.12 | 0.26 |
| COc1ccnc(C[S+]([O-])c2nc3cc(-n4cccc4)ccc3[nH]2)c1C (stereo unspecified) [Ilaprazole] | 12.6 ± 0.45 | – | -0.98 | 2.44 | 4.64 | 0 | 0.85 | 0.96 | -0.45 | 3.84 | 0.92 | 1.1 | -1.45 | -0.52 | – | -1.42 | – |

From the supplement of paper PMC8975748
